Sampled rows, rich in hits. Any-hit rate of the full collection: about 27%.
CYP2C19 inh: blocks human cytochrome P450 2C19. CYP2C19 Supersomes, luciferin-H EGE luminescence, 30 min. inhibition, % at 5 µM. hit rate 21% among 96,000. AID 778;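 active means CYP2C19 inhibition above a set limit at 5 µM in the primary screen, cut at about 50% in these data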;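 further: plate controls were negative control wells for no effect and 2.5 mM tranylcypromine positive control for full effect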
CYP2C19 act: increases human CYP2C19 enzyme activity | 96,000 tested, under 10 active | P33261 | activation factor at 5 µM | recombinant CYP2C19, luciferin-H EGE luminescence; active compounds read high; 0 = fully inhibited enzyme, 1 = untreated enzyme | AID 1025;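 active means activation factor of at least 2 at 5 µM in the primary screen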;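 further: 0 = wells with 2.5 mM tranylcypromine and 1 = vehicle-only wells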
CYP2C9 act: increases human cytochrome P450 2C9 activity. activation factor at 5 µM. P11712. recombinant CYP2C9, luciferin-H conversion, luminescence; active compounds read high; factor 1 = untreated enzyme, 0 = blocked. hit rate 1.4% among 96,000. AID 1024;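 active means activation factor of 2 or more for CYP2C9 at a 5 µM dose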;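 further: 0 = sulfaphenazole-blocked wells and 1 = vehicle-only wells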
sEH inh: soluble epoxide hydrolase (human) inhibition; recombinant human sEH enzymatic activity assay; inhibition, % at 2 µM; hit rate 0.34% among 91,000; in the data active means inhibition above about 80%
Target sequence (P34913 whole entry, looked up): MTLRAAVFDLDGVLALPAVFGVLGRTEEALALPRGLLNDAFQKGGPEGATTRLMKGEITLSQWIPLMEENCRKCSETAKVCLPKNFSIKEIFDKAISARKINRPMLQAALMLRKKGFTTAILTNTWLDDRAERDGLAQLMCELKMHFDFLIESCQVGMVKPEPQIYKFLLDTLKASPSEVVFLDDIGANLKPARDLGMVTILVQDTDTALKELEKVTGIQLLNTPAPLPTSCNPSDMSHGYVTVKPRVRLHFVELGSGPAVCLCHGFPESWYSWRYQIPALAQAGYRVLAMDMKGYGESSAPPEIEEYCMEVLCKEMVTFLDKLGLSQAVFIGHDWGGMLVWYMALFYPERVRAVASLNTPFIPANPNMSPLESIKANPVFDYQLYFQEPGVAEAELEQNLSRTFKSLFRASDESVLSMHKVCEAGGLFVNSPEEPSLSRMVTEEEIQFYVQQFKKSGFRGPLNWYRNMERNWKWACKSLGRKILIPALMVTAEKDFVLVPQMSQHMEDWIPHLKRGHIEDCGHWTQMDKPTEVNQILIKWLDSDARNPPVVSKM
CYP2C9 inh: inhibitors of human CYP2C9; P11712; CYP2C9 Supersomes, luciferin-H conversion, luminescence; inhibition, % at 5 µM; hit rate 20% among 96,000;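 active means blocking of liver enzyme CYP2C9 beyond about 50% at 5 µM, limit read from the data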
sEH act: soluble epoxide hydrolase (human) activation | purified human sEH enzymatic activity, activator screen | activation, % at 2 µM | hit rate 0.04% among 91,000 | AID 717; in the data active means activation above about 37%
* marks the source's active call; other numbers are inactive results.

What do the screens show for `O=C(Nc1cccc(Cl)c1)c1csc(-c2ccccc2)n1`?
CYP2C19 inh: -10.1; CYP2C19 act: 1.1; CYP2C9 act: 0.4; sEH inh: 5.0; CYP2C9 inh: 57.5*; sEH act: -5.4

Results for CCN(CC)c1ccc(-c2nnc(SCC(=O)Nc3ccccc3C#N)n2-c2ccccc2)cc1 ?
CYP2C19 inh: 51.8*; CYP2C19 act: 0.5; CYP2C9 act: 0.3; sEH inh: -2.4; CYP2C9 inh: 74.1*; sEH act: 5.3

What do the screens show for `O=C(CN1CCN(c2ccccn2)CC1)NC(=O)NC1CCCCC1`?
CYP2C19 inh: 10.1; CYP2C19 act: 0.9; CYP2C9 act: 0.6; CYP2C9 inh: 44.4

Results for CCCc1ccc(-c2cc(N)n[nH]2)cc1 ?
CYP2C19 inh: -1.8; CYP2C19 act: 1; CYP2C9 act: 1.2; sEH inh: 6.5; CYP2C9 inh: -18.9; sEH act: -4.7

Results for CCOc1ccc(S(=O)(=O)N(CC(=O)N/N=C/c2cccs2)c2ccc(C)cc2)cc1 ?
CYP2C19 inh: 52.6*; CYP2C19 act: 0.5; CYP2C9 act: 0.9; sEH inh: -2.1; CYP2C9 inh: 7.2; sEH act: 0.1

What do the screens show for `c1ccc(OCc2nc3ccccc3[nH]2)cc1`?
CYP2C19 inh: 74.3*; CYP2C19 act: 0.3; CYP2C9 act: 0.8; sEH inh: -4.2; CYP2C9 inh: 15.1; sEH act: 3.7

How did O=C(CCC1CCCC1)N1CCN(C(=O)c2cccnc2)CC1 do in these assays?
CYP2C19 inh: 69.6*; CYP2C19 act: 0.3; CYP2C9 act: 1; sEH inh: 6.4; CYP2C9 inh: 0.6; sEH act: -3.2

What do the screens show for `CSc1nc(-c2ccccc2)nc(N2CCN(C)CC2)c1C(C)=O`?
CYP2C19 inh: 56.2*; CYP2C19 act: 0.4; CYP2C9 act: 0.5; sEH inh: -6.2; CYP2C9 inh: 52.6*; sEH act: 7.4

What do the screens show for `CCOC(=O)c1ccc(CSc2ncn[nH]2)o1`?
CYP2C19 inh: 20.6; CYP2C19 act: 0.8; CYP2C9 act: 1; sEH inh: 1.7; CYP2C9 inh: 4.3; sEH act: -0.6

Results for OCCN1CCN(c2ncnc3c2sc2nc(N4CCOCC4)c4c(c23)CCC4)CC1 ?
CYP2C19 inh: 83.9*; CYP2C19 act: 0.2; CYP2C9 act: 0.2; CYP2C9 inh: 78.6*

Results for Cc1ccc(C)c(-n2nnnc2Sc2nnnn2-c2ccccc2)c1 ?
sEH inh: 3.6; sEH act: -2.5

Results for Cc1cc(O)c(C(C[N+](=O)[O-])c2ccc(Cl)cc2)c(=O)o1 (stereo unspecified) ?
CYP2C19 inh: 47.0; CYP2C19 act: 0.5; CYP2C9 act: 0.2; sEH inh: -5.8; CYP2C9 inh: 83.7*; sEH act: 8.7

How did Cc1ccc(S(=O)(=O)N2CCC(O)(c3cccnc3)CC2)cc1 do in these assays?
CYP2C19 inh: 53.8*; CYP2C19 act: 0.5; CYP2C9 act: 2.1*; sEH inh: 4.6; CYP2C9 inh: -114.5; sEH act: -6.4

Results for O=C(c1ccc(Cl)cc1)c1cnc(-c2ccc(Cl)cc2)s1 ?
CYP2C19 inh: 63.9*; CYP2C19 act: 0.4; CYP2C9 act: 1.1; sEH inh: -29.5; CYP2C9 inh: -6.3; sEH act: 26.0

Results for COc1ccc(OC)c(C2=NOC(C(=O)Nc3cccc(C(C)=O)c3)C2)c1 (stereo unspecified) ?
CYP2C19 inh: 51.9*; CYP2C19 act: 0.5; CYP2C9 act: 2.3*; sEH inh: 10.3; CYP2C9 inh: -133.7; sEH act: -11.6

Results for C=CCN1CCN(C(c2ccc(OC)c(OC)c2)c2nnnn2C(C)(C)C)CC1 (stereo unspecified) ?
CYP2C19 inh: -0.3; CYP2C19 act: 1; CYP2C9 act: 1; CYP2C9 inh: -2.7

What do the screens show for `Cc1c(-c2ccccc2)sc(Br)c1C(=O)N1CCOCC1`?
CYP2C19 inh: 24.0; CYP2C19 act: 0.8; CYP2C9 act: 1.3; sEH inh: -3.0; CYP2C9 inh: -31.1; sEH act: -2.7

Results for COC(=O)/C(=C/Nc1cccc2ccccc12)[N+](=O)[O-] ?
CYP2C19 inh: 55.2*; CYP2C19 act: 0.4; CYP2C9 act: 0.9; sEH inh: -11.9; CYP2C9 inh: 13.2; sEH act: 8.8

What do the screens show for `CN(C)C(=O)CSCc1c(Cl)cccc1Cl`?
CYP2C19 inh: -3.2; CYP2C19 act: 1; CYP2C9 act: 1.1; sEH inh: 7.2; CYP2C9 inh: -8.7; sEH act: -8.8

What do the screens show for `O=C(NCC1CCCO1)c1onc(CSc2ccccc2F)c1C(=O)O` (stereo unspecified)?
CYP2C19 inh: 18.5; CYP2C19 act: 0.8; CYP2C9 act: 0.8; sEH inh: 1.5; CYP2C9 inh: 19.2; sEH act: 4.4

Results for COc1ccc(OC)c(S(=O)(=O)N2CCN(C)CC2)c1 ?
CYP2C19 inh: 45.3; CYP2C19 act: 0.5; CYP2C9 act: 0.9; CYP2C9 inh: 11.9

What do the screens show for `CN(C)c1ccc(NC(=O)COC(=O)CCC(=O)c2ccc(F)cc2)cc1`?
CYP2C19 inh: 90.3*; CYP2C19 act: 0.1; CYP2C9 act: 0.2; sEH inh: 3.9; CYP2C9 inh: 81.4*; sEH act: -4.2

Results for C=CCc1c(C)nc(N)[nH]c1=O ?
sEH inh: 13.5; sEH act: -8.5

Results for C/C=C/c1ccc(OCCSc2nc(C)cc(=O)[nH]2)c(OC)c1 ?
CYP2C19 inh: 16.3; CYP2C19 act: 0.8; CYP2C9 act: 0.5; CYP2C9 inh: 52.9*

Results for Cc1ccnc(N/C=C(\C#N)c2nc(-c3cccc(Br)c3)cs2)c1 ?
CYP2C19 inh: 32.6; CYP2C19 act: 0.7; CYP2C9 act: 0.7; sEH inh: -6.3; CYP2C9 inh: 31.1; sEH act: 6.3

How did Cc1nc(N)sc1-c1nnc(SCC(=O)Nc2nccs2)n1C do in these assays?
CYP2C19 inh: 27.1; CYP2C19 act: 0.7; CYP2C9 act: 0.7; sEH inh: 4.2; CYP2C9 inh: 34.4; sEH act: 0.0

How did COc1ccc(CNC(=O)C(c2ccco2)N(C(=O)c2csnn2)c2cccc(C)c2C)cc1 (stereo unspecified) do in these assays?
sEH inh: 6.0; sEH act: -1.2

Results for N#Cc1c(-c2ccccc2)ccn(Cc2cccc(Cl)c2)c1=O ?
CYP2C19 inh: 77.4*; CYP2C19 act: 0.2; CYP2C9 act: 0.5; sEH inh: 10.4; CYP2C9 inh: 51.4*; sEH act: -8.3
